Screening data (PubChem)
In the library only some 3.3% were active in any assay of this set; here they are far more common.
Mcl-1 Bim block: inhibitors of Bim-Mcl-1 interaction, human; AID 1009; Q07820; Bead-based flow cytometry, Bim peptide-Mcl-1 binding; 190,000 tested, 0.1% active; inhibition, % at 10 µM; in the data active = inhibition above about 40%;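 also: 0% = no compound tracer wells and 100% = peptide blocker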
Mcl1-Bid inh: Mcl-1/Bid interaction inhibition; TR-FRET Mcl-1/Bid-Dy647 peptide binding, 1536-well; inhibition, % at 21.7 µM; 220,000 tested, 0.97% active; AID 1021;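 active = compounds that cut the binding signal by more than half at the single screening dose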;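 also: His-tagged Mcl-1 with europium anti-His antibody binding Bid BH3 peptide; 0% = Mcl-1 plus peptide wells and 100% = peptide-only wells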
NCF1 inh: blocks human p47phox regulatory protein of NADPH oxidases | P14598 | p47phox/p22phox peptide binding, fluorescence polarization, 2 h | inhibition, % at 24.7 µM | 220,000 tested, 0.53% active | AID 1274;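 also: 0% = p47phox with labelled peptide and 100% = labelled peptide alone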
Target sequence (P14598 whole entry, looked up): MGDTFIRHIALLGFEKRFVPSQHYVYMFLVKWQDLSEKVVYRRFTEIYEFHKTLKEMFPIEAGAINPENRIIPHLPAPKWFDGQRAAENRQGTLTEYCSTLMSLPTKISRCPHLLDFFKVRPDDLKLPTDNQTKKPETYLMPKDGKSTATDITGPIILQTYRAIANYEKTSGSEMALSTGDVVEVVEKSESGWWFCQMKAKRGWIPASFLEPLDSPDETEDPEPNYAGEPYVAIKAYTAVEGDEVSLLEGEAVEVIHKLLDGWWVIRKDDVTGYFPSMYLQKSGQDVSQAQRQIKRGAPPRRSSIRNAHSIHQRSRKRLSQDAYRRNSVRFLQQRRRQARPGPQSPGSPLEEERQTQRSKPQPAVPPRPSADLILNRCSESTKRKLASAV
14-3-3 Bad inh: disrupts binding of bovine 14-3-3 zeta to phospho-Bad peptide. inhibition, % at 21.7 µM. AID 781. TR-FRET 14-3-3zeta/Dy647-pBad peptide displacement, 1 h. 220,000 tested, 0.71% active. P63103;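 active = inhibition above about 70%, limit read from the data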;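 also: 0% = full 14-3-3 plus peptide FRET controls and 100% = background without 14-3-3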
Mcl1-Noxa inh: disrupts binding of human Mcl-1 to Noxa peptide. Q07820. inhibition, % at 21.7 µM. TR-FRET Mcl-1/Noxa peptide binding, 2 h. 220,000 tested, 1.5% active;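 active = compounds that cut the protein-peptide binding signal by more than 50% relative to plate controls in a single-dose test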;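 also: His-tagged Mcl-1 with rhodamine Noxa BH3 peptide and terbium anti-His antibody; 0% = Mcl-1 plus Noxa peptide wells and 100% = peptide-only wells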
eIF4E 4G PPI: blocks eIF4E binding to eIF4G. P63073+Q04637. TR-FRET eIF4E-eIF4GI(517-606) binding, 2 h. inhibition, % at 21.7 µM. 220,000 tested, 0.37% active. AID 782;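 also: 0% = full FRET control wells and 100% = background wells lacking eIF4GI fragment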
* = called active by the depositor; · = no result given; [ ] = remark or other dose.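 The calls were made as follows, unless noted: active = inhibition above about 30% (limit read from the data); inactive = the rest.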

SMILES | Mcl-1 Bim block | Mcl1-Bid inh | NCF1 inh | 14-3-3 Bad inh | Mcl1-Noxa inh | eIF4E 4G PPI
CCOC(=O)/C(=N\Nc1ccccc1Cl)N(C)C1CCCCC1 | -2.0 | -46.2 | -2.9 | -11.3 | 11.6 | -1.8
CN(C)S(=O)(=O)c1cccc(-c2nn(-c3ccccc3)cc2/C=C2\SC(=S)NC2=O)c1 | 35.0 | 88.1* | -100.5 | -4.4 | 108.3* | 17.1
COC(=O)c1ccc(COc2ccc(/C=C(\C#N)c3nc4ccccc4[nH]3)cc2OC)o1 | -3.0 | -35.0 | -112.7 | 5.8 | 4.5 | -1.2
CNC(=O)CCc1[nH]c2ccccc2c1Sc1ccccc1 | -4.0 | -21.2 | 33.5* | 4.0 | -1.5 | 3.2
Cc1ccc(-c2nc(CN(C)Cc3ccc4nccnc4c3)c(C)o2)s1 | -4.0 | -45.8 | -106.9 | -8.5 | 18.0 | 0.2
O=[N+]([O-])/C=C\c1ccc(N2CCCC2)c(F)c1 | 0.0 | 4.6 | 35.7* | -6.9 | 24.6 | 2.9
CCOC(=O)c1c2n(c3ccc(OC(C)=O)cc13)CCC2 | 0.0 | -11.3 | 38.3* | 4.8 | 6.9 | 3.1
Cc1ccc(CNC(=O)c2ccc3c(=O)n(CC4CCCO4)c(=S)[nH]c3c2)cc1 (centres undefined) | -1.0 | -80.4 | 1.8 | -12.7 | 0.1 | 6.1
COc1ccc(N/C(N)=N/c2nc(CSc3ccc(Cl)cc3)cc(=O)[nH]2)cc1 | -2.0 | -2.5 | -8.4 | 13.8 | 17.9 | -2.4
COc1cccc(NC(=O)CSc2nc(N)cc(N)n2)c1 | -1.0 | -15.3 | -70.2 | -9.0 | -4.3 | -2.7
COc1ccc(N2C(=O)CC(NCCNc3ccc([N+](=O)[O-])cn3)C2=O)cc1 (centres undefined) | -1.0 | -32.0 | -1.7 | 1.8 | 10.5 | -0.9
COc1ccc(NC(=O)/C(Cl)=C(/Cl)S(=O)Cc2ccc(Cl)cc2)cn1 (centres undefined) | -9.0 | 35.9 | -15.1 | -4.4 | 52.7* | -1.3
Cc1cc(C)c(O)c(-c2n[nH]c3c2C(c2cccc(O)c2)N(Cc2ccco2)C3=O)c1 (centres undefined) | · | 5.9 | -23.6 | 6.2 | 10.6 | 7.4
Cc1cc2cc(C=C(C#N)C#N)c(Cl)nc2cc1C | 0.0 | 11.3 | -19.4 | -2.3 | 23.8 | 11.6
Cc1ccc(OCC(=O)N/N=C/c2cccn2C)cc1 | 0.0 | -26.7 | 0.6 | 70.0* | 10.6 | 0.3
COc1cc(Cc2ccc(N)c(OC)c2)ccc1N | -2.0 | -13.9 | -4.1 | -4.1 | 19.2 | 1.2
CC(/C=N/n1c(-c2ccc(Cl)cc2)n[nH]c1=S)=C\c1ccco1 | -3.0 | 24.0 | -1.1 | 0.0 | 63.6* | 5.1
CC[N+]1=CN(c2ccccc2)C(C)=CC1(C)C | 2.0 | -68.6 | 2.6 | 82.4*[fluorescence artefact?] | 8.3 | 1.7
Nc1c(C(=O)Nc2ccccc2)c2nc3ccccc3nc2n1-c1ccc(O)cc1 | · | 6.5 | 1.4 | 5.6 | 37.9 | -0.3
CCOC(=O)N1CCN(c2nc(C)c3c(n2)CCCC3=O)CC1 | 0.0 | 70.8* | -3.7 | -9.5 | 27.1 | -2.9
CCCCC(=O)Nc1ccccc1N1CCOCC1 | 0.0 | -24.6 | 7.9 | -4.7 | 17.9 | 0.8
CN(CC(=O)Nn1cnnc1)S(=O)(=O)c1ccccc1 | 0.0 | -17.2 | -6.3 | 73.2* | 9.2 | -0.6
O=C(N/N=C/c1cccc([N+](=O)[O-])c1)c1cc(-c2ccc3c4c(cccc24)CC3)n[nH]1 | -5.0 | 59.7* | 4.5 | 43.4 | 24.4 | 2.7
COc1ccc([N+](=O)[O-])cc1NC(=S)NC(C)=O | 3.0 | -5.9 | -6.4 | -3.3 | 14.7 | -7.8
CCc1nnc(NC(=O)Cn2nc(-c3ccccc3OC)ccc2=O)s1 | -1.0 | -0.5 | -2.5 | 8.4 | 5.8 | 35.8*
Cc1ccc(-n2cccc2/C=C2/C(=N)N3C(=NC2=O)SN=C3S(C)(=O)=O)cc1 | -1.0 | -17.4 | -70.7 | 9.7 | 98.3* | 23.7
CCn1cc(C(=O)NCc2ccco2)c(=O)c2cc(S(=O)(=O)N3CCCC3)ccc21 | 1.0 | -1.9 | -6.3 | 0.3 | -1.9 | 3.3
COc1ccc2c3c(cccc13)C(=O)N(O)C2=O | 3.0 | -37.2 | 4.2 | -24.5 | -117.4 | -0.8
CCn1c2ccccc2c2cc(NC(=O)c3coc(=O)c(Br)c3)ccc21 | · | 38.1 | -44.5 | 49.7 | 69.3* | 22.3
